This is an account of results in the OligoGym collection.
Further: reference of the scale not given here.

In one test the target is ABCD4. The test is described as follows: pooled miR-30 sensor sort-seq; sequence = guide strand. To be noted: shRNA.
Regarding TCGATCTTCGCTGTCAGTCCTC, the sensor-assay potency score (higher = more potent) is -0.221.
Same read-out and setting: with ATCGGCAGAACCTGAGTCGGGG the figure was -0.759; with TTACAGATCTCACACTTCCAGA, -0.864.

The target of another test is ABCG2. The test is described as above. As to conditions: shRNA.
In turn, TTTAAAGTCTTCTTCTCTGTTT returned a sensor-assay potency score (higher = more potent) of -0.358.
On the same count and under the same terms, with TTCAGCTTTTGTCTCTTTGTAG the figure was -0.298.
TTACCAAATATTCTTCGCCAGT: the sensor-assay potency score (higher = more potent) is -1.15.
On the same count and under the same terms, with TATAATACTTGGTAACATCCTC the figure was 0.377; with TGAGATTGACCAACAGACCTGA, 0.275; with TAATATTTCTTTCTCAACTGGT, 0.563.
Sequence TTTGTCTCTTTGTAGAAGGAGG displayed a sensor-assay potency score (higher = more potent) of -1.31.
TTGAAGACTGTGATCTTCTTCT registered a sensor-assay potency score (higher = more potent) of 0.497.
On to TAACTCTTGAATGACCCTGTTA, for which the sensor-assay potency score (higher = more potent) was -0.548.
As for TTCTATGAGTGGCTTATCCTGC, the sensor-assay potency score (higher = more potent) was -0.526.
Sequence TACGACTGTGACAATGATCTGA showed a sensor-assay potency score (higher = more potent) of 0.524.
Regarding AACATCATCTTGTACCACGTAA, the sensor-assay potency score (higher = more potent) was -0.468.

Another test concerns the target ABHD14A. The test is described as above. To be noted: shRNA.
GAGGTCTGTACCACAGTCGGGC: the sensor-assay potency score (higher = more potent) was -1.45.
Same read-out and setting: under ATGGCCTGCATTGCGTAGCTTC stands -1.76.
In turn, TTGAGTGGGAGCACCTCGCGGT gave a sensor-assay potency score (higher = more potent) of 0.0609.
Same read-out and setting: with TGCATTGCGTAGCTTCACCACA the figure was -1.6.
Sequence TCCATGAAGCAGCACCACCTCC gave a sensor-assay potency score (higher = more potent) of -1.75.
TAAGGGTTGGAGTCTTCACAGC registered a sensor-assay potency score (higher = more potent) of -1.08.
Regarding TTGCGTAGCTTCACCACAGAGT, the sensor-assay potency score (higher = more potent) stood at 0.297.
The same measure, in the same setting: under TCGAGCCAGGATGTGGTCCAGC stands -1.4.
TCTGTGACAGTAGCTGCAGTGT: the sensor-assay potency score (higher = more potent) was -1.16.
On the same count and under the same terms, under TGAGTGGGAGCACCTCGCGGTA stands -1.68.
In the case of TAGCTTCACCACAGAGTGGTTG, the sensor-assay potency score (higher = more potent) was -1.24.

The target of the next test is ABHD14B. The description is as above. To be noted: shRNA.
On to TCCATATACAATCAGAGCTGGA, for which the sensor-assay potency score (higher = more potent) is -1.62.
Same read-out and setting: with TGGTTTGTCCAGGTAACAGGGG the figure was -0.958.
TTCAGGTGCTCAAAGCTGGTCT yielded a sensor-assay potency score (higher = more potent) of -0.558.
Same read-out and setting: under TTTGTCCAGGTAACAGGGGTGC stands -1.14; under TTGATTTTGTCAGTGCAGATGG, -0.728.
The same measure, in the same setting: under TGGACTGATCACAACCGGGGGG stands -0.281; under CTGGTCTCCATATACAATCAGA, -2.16.
Still for that read-out and setting: with ATAGTTGGCAGCATTGATTTTG the figure was -0.758.
Turning to TGCTTCAGGTGCTCAAAGCTGG, the sensor-assay potency score (higher = more potent) was -0.768.
As to AAAGCTGGTCTGACCCATGGGG, the sensor-assay potency score (higher = more potent) was -0.273.
On the same count and under the same terms, under TAGTTGGCAGCATTGATTTTGT stands -0.754; under TTCTGCCAGGTCTCGGAGGAGA, -1.13.
